# According to PubChem BioAssay (Tox21):
# Unmarked numbers belong to inactive results. Records with an inconclusive call do not appear. Entries that show only a call come without a potency. The source made the active and inactive calls. Unless noted, the call rests on the fitted dose curve; in most records, active means well fitted curve in the direction sought with a large enough effect in the repeat runs; inconclusive means weak or mixed curves; inactive means no such curve, though single readings can be large; an effect the other way counts as inactive or inconclusive.
# Key:
# [1] = target: Thyrotropin receptor (Homo sapiens) (UniProt P16473); assay: qHTS assay to identify small molecule agonists of the thyroid stimulating hormone receptor (TSHR) signaling pathway (AID 1224843; calls by dose curve; further: nearly all actives have a fitted effect of over 45% in size)
# In short: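 Cell line HEK293 with TSHR; density 800/well. Exposure 30 min RT. Readout HTRF cAMP (cAMP-d2/anti-cAMP-cryptate), 1 h RT before reading.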
# [2] = qHTS assay to identify small molecule agonists of the hypoxia (HIF-1) signaling pathway - cell viability counter screen (AID 1224844; calls by dose curve; further: nearly all actives have a fitted effect of over 50% in size)
# In short: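 HRE-bla ME-180 cells, 2,000/well in 0.5% dialyzed FBS medium, treated 17 h at 37C with compounds. Viability read in the same wells as the bla reporter, by CellTiter-Glo luminescence after 30 min at room temperature.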
# [3] = qHTS assay to identify small molecule agonists of H2AX (AID 1224845; active means well fitted activation curve with a large enough effect in the signal ratio in the repeat runs, not every such curve was filed as active; the % refers to the signal ratio)
# In short: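 Wild-type CHO-K1 cells plated overnight, then exposed 3 hr at 37C to compounds at 15 concentrations (0.76% DMSO). Lysed, then HTRF anti-pH2AX(S139)-cryptate/anti-H2AX-d2 detection after 24 hr at room temperature; emissions 665 and 620 nm.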
# [4] = qHTS assay to identify small molecule agonists of the hypoxia (HIF-1) signaling pathway (AID 1224846; active means well fitted activation curve with a large enough effect in the signal ratio in the repeat runs, not every such curve was filed as active; the % refers to the signal ratio)
# In short: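 HRE-bla ME-180 beta-lactamase reporter cells in medium with 0.5% dialyzed FBS, pre-incubated 5 h then exposed to compounds 17 h at 37C, 5% CO2; reporter induction read with CCF4-AM FRET substrate.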
# [5] = qHTS assay to identify small molecule agonists of H2AX - cell viability counter screen (AID 1224847; calls by dose curve; further: top concentration of the series differs between compounds; nearly all actives have a fitted effect of over 30% in size)
# In short: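 Quantitative HTS viability measurement: CHO-K1 wild-type cells in serum (10% FBS) medium, short 3 hr drug exposure at 37C with 0.76% DMSO, CellTiter-Glo luminescent detection.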
# [6] = qHTS RealTime-Glo MT Cell Viability Assay in HepG2 cells - 24 hour (AID 1224867); further: nearly all actives have a fitted effect of over 50% in size
# In short: (§1)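 Cells + NanoLuc/prosubstrate dispensed (600 cells/well) → 5 h at 37 C/5% CO2 → compounds in DMSO transferred → 40 h incubation at 37 C, luminescence read at 0, 8, 16, 24, 32, 40 h.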
# [7] = qHTS RealTime-Glo MT Cell Viability Assay in HEK293 cells - 32 hour (AID 1224868); further: top concentration of the series differs between compounds; nearly all actives have a fitted effect of over 50% in size
# In short: (§2)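 Tox21 10K qHTS, HEK293, 600 cells/well, RealTime-Glo reagent co-dispensed with cells; 5 h preincubation, compound by pintool, 37 C, luminescence at 0–40 h.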
# [8] = A CellTox Green Cytotoxicity Assay to monitor cytotoxicity in HEK293 cells - 0 hour (AID 1224869); further: nearly all actives have a fitted effect of over 50% in size
# In short: (§3)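 HEK293 cells, 600/well, were preincubated 5 hours and then exposed to compounds at 37 C for up to 40 hours. A cell-impermeant cyanine dye staining dead-cell DNA was read by fluorescence at 0, 8, 16, 24, 32 and 40 h time points.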
# [9] = qHTS RealTime-Glo MT Cell Viability Assay in HepG2 cells - 40 hour (AID 1224870); further: nearly all actives have a fitted effect of over 50% in size
# In short: (§4)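 HepG2 cells mixed with RealTime-Glo MT reagents (NanoLuc plus cell-permeant prosubstrate) were seeded at 600 cells/well, incubated 5 h at 37 C/5% CO2, then pinned with compounds in DMSO; nonlytic luminescence tracked viability during 40 h treatment.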
# [10] = A CellTox Green Cytotoxicity Assay to monitor cytotoxicity in HEK293 cells - 40 hour (AID 1224871); further: nearly all actives have a fitted effect of over 45% in size; further: potency means the concentration at half of the fitted maximal effect
# In short: as §3
# [11] = qHTS RealTime-Glo MT Cell Viability Assay in HEK293 cells - 16 hour (AID 1224872)
# In short: as §2
# [12] = qHTS RealTime-Glo MT Cell Viability Assay in HepG2 cells - 8 hour (AID 1224873); further: nearly all actives have a fitted effect of over 55% in size
# In short: as §4
# [13] = qHTS RealTime-Glo MT Cell Viability Assay in HEK293 cells - 40 hour (AID 1224874); conditions: RealTime-Glo luminescence; max response: hits give low values; further: nearly all actives have a fitted effect of over 50% in size
# In short: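 600 cells/well were plated with the nonlytic NanoLuc/prosubstrate reagent, pre-incubated 5 h, then given 23 nL of compound in DMSO. Incubation at 37 C for 40 h, with luminescence from viable-cell-reduced substrate read repeatedly from 0 h.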
# [14] = A CellTox Green Cytotoxicity Assay to monitor cytotoxicity in HEK293 cells - 24 hour (AID 1224875); further: series mostly up to about 77 µM; nearly all actives have a fitted effect of over 45% in size
# In short: as §3
# [15] = A CellTox Green Cytotoxicity Assay to monitor cytotoxicity in HepG2 cells - 16 hour (AID 1224876); further: nearly all actives have a fitted effect of over 45% in size
# In short: (§5)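 HepG2 cells, 600/well, preincubated 5 h with CellTox Green dye, then exposed to Tox21 compounds in DMSO at 37 C for up to 40 h. Dead-cell DNA fluorescence read at the indicated time point.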
# [16] = qHTS RealTime-Glo MT Cell Viability Assay in HepG2 cells - 32 hour (AID 1224877); further: nearly all actives have a fitted effect of over 55% in size
# In short: as §1
# [17] = A CellTox Green Cytotoxicity Assay to monitor cytotoxicity in HepG2 cells - 40 hour (AID 1224879); further: nearly all actives have a fitted effect of over 40% in size
# In short: as §5
# [18] = A CellTox Green Cytotoxicity Assay to monitor cytotoxicity in HepG2 cells - 24 hour (AID 1224878); further: nearly all actives have a fitted effect of over 45% in size
# In short: as §5
# Chain of Thyrotropin receptor (Homo sapiens) (P16473 whole entry, looked up): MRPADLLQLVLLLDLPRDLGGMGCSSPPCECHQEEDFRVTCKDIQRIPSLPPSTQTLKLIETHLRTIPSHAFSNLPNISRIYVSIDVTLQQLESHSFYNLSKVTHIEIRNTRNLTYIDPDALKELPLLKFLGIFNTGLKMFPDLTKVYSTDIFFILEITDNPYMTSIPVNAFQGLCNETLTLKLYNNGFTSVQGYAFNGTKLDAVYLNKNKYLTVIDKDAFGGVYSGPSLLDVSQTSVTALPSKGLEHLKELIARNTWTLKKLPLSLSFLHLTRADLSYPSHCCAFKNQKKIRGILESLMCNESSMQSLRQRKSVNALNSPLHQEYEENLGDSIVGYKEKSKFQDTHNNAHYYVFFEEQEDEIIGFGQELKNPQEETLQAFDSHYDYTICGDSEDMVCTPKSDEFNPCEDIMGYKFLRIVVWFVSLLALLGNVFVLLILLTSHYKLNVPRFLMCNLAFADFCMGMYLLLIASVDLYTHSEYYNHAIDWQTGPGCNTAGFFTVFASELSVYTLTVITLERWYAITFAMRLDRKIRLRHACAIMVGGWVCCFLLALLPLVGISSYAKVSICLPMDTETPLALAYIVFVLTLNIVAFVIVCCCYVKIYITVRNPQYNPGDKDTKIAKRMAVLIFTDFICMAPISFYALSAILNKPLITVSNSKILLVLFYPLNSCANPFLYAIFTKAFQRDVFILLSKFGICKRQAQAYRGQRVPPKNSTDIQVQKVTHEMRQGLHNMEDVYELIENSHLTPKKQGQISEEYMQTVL
Structure (SMILES),Potency [1],Potency [2],outcome [3],outcome [4],Potency [5],Potency [6],Potency [7],outcome [8],Potency [9],Potency [10],Potency [11],outcome [12],max response [13] [%],Potency [14],Potency [15],Potency [16],Potency [17],Potency [18]
Cc1cccc2sc3nncn3c12,inactive,inactive,inactive,inactive,inactive,inactive,inactive,inactive,inactive,inactive,inactive,inactive,22,inactive,inactive,inactive,inactive,
ClCCN1CCCC1,inactive,inactive,inactive,inactive,inactive,inactive,inactive,inactive,inactive,inactive,inactive,,,inactive,inactive,inactive,inactive,inactive
NC(=O)OCCCc1ccccc1,inactive,inactive,inactive,inactive,inactive,inactive,inactive,inactive,inactive,inactive,inactive,inactive,2.14,inactive,,inactive,inactive,
O=C(O)c1c(Cl)ccc2cc(Cl)cnc12,inactive,inactive,inactive,inactive,inactive,inactive,inactive,inactive,inactive,inactive,inactive,inactive,17.7,inactive,inactive,inactive,inactive,
CCN[C@H](C)Cc1cccc(C(F)(F)F)c1,inactive,inactive,inactive,inactive,inactive,inactive,inactive,inactive,inactive,,inactive,inactive,-6.31,inactive,inactive,,inactive,inactive
COC(=O)c1ccc(CBr)cc1,inactive,inactive,inactive,inactive,inactive,inactive,inactive,inactive,inactive,inactive,inactive,inactive,3.15,inactive,inactive,inactive,inactive,inactive
CCc1cc(OC)c(C[C@H](C)N)cc1OC,inactive,inactive,inactive,inactive,inactive,inactive,inactive,inactive,inactive,inactive,inactive,inactive,,inactive,inactive,inactive,inactive,inactive
C/C(=N\NC(=O)Nc1cc(F)cc(F)c1)c1ncccc1C(=O)O,inactive,inactive,inactive,inactive,inactive,inactive,inactive,inactive,inactive,inactive,inactive,inactive,,inactive,inactive,inactive,inactive,inactive
C[C@@H](N)[C@@H](O)c1ccccc1,inactive,inactive,inactive,inactive,inactive,inactive,inactive,inactive,inactive,inactive,inactive,inactive,1.05,inactive,,inactive,inactive,inactive
NC1(c2ccccc2)CCCCC1,inactive,inactive,inactive,inactive,inactive,inactive,inactive,inactive,inactive,inactive,inactive,inactive,-3.55,inactive,inactive,inactive,inactive,inactive
CN1C(=O)COc2c(C(=O)NC3CN4CCC3CC4)cc(Cl)cc21 (stereo unspecified),inactive,inactive,inactive,inactive,inactive,inactive,inactive,inactive,inactive,inactive,inactive,inactive,,inactive,inactive,,inactive,inactive
COP(=O)(O)OC,inactive,inactive,inactive,inactive,inactive,inactive,inactive,inactive,inactive,inactive,inactive,inactive,-2.51,inactive,inactive,inactive,inactive,
CCN(CCO)CCO,inactive,inactive,inactive,inactive,inactive,inactive,inactive,inactive,inactive,inactive,inactive,,4.13,inactive,inactive,inactive,inactive,inactive
C/C=C/CC#N,inactive,inactive,inactive,inactive,inactive,inactive,inactive,inactive,inactive,56.2 µM (active),inactive,,9.52,,inactive,inactive,inactive,inactive
CNC(=O)NC(O)C(Cl)(Cl)Cl (stereo unspecified),inactive,inactive,inactive,inactive,inactive,inactive,inactive,inactive,inactive,inactive,inactive,inactive,,inactive,,inactive,inactive,inactive
CS(=O)(=O)Cl,inactive,inactive,inactive,inactive,inactive,inactive,inactive,inactive,inactive,inactive,,,-0.619,inactive,inactive,inactive,inactive,
